Source: PubChem BioAssay (NCI)
“And” between values parts separate entries of the source, which are not always exact repeats. Equal values may be shown once. Compounds without any hit were thinned out: in the full panel of roughly 79,000, 15% have a hit. A structure can be active in one record and inactive in another. The source made the active and inactive calls. Cut-off read from the data, not from the text of the source: active = growth inhibition above about 70%; inactive = the rest.

Test: NCI Yeast Anticancer Drug Screen. Data for the rad50 strain (AID 155);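 note: 0% = growth of vehicle-only cultures of the same strain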
Conditions: S. cerevisiae rad50 strain growth inhibition; at 50.0 µM; stronger effect = higher value
Outline: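 Yeast carrying a defined DNA repair defect were exposed to test compounds, and growth was compared with vehicle-treated controls to give percent inhibition.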

| Compound | growth inhibition |
| --- | --- |
| CC(C)OC(=S)S.[Cu+2] | -7% (inactive) |
| CC1=CC(C(=O)O)P(C)(=O)C1 (stereo not drawn) | -0.9% (inactive) |
| C[CH2][Sn]([CH2]C)([n]1c(C)nc2ccccc21)[n]1c(C)nc2ccccc21 | -11.8% (inactive) |
| CCC[As](=O)(O)CC(C)C | 3.2% (inactive) |
| C1CC[N-]CC1.C1CC[N-]CC1.[Cl][Pd][Cl] | 1.25% (inactive) |
| O=C(O)c1ccccc1 | -11.1% (inactive) and -31.2% (inactive) |
| O=C(CCl)Oc1ccccc1Cl | -19.5% (inactive) |
| N#CCCCBr | -2.7% (inactive) |
| CCCCOCN(COCCCC)C(C)Cc1ccccc1 (stereo not drawn) | 11.7% (inactive) |
| CC(O)CN(CCN(CC(C)O)CC(C)O)CC(C)O.O=[N+]([O-])O.[Cu+2] (stereo not drawn) | 6.05% (inactive) |
| CC1CCC(OC(=O)CCl)CC1 (stereo not drawn) | 18.1% (inactive) |
| O=[N+]([O-])c1ccc(CCl)cc1 | 16.4% (inactive) |
| CCN(CC)CCN(Cc1ccccc1)C(=O)C(O)(c1ccccc1)c1ccccc1 | -0.4% (inactive) |
| [Cl][Sn]([Cl])([c]1ccccc1)[c]1ccccc1 | 0.95% (inactive) and 97.1% (active) |
| O=NN1CCNCC1 | -20.1% (inactive) and -11.3% (inactive) |
| C=C(C)C(=O)OCC12CCC(C)=CC1OC1C(=O)C(OC(=O)C(=C)C)C2(C)C12CO2 (stereo not drawn) | 8.55% (inactive) |
| OCCN=Cc1ccccc1O.OCCN=Cc1ccccc1O.[Ni] | 32.2% (inactive) |
| CN1C(=O)C2(Cc3cn(C45CC67SSC(CO)(C(=O)N6C4Nc4ccccc45)N(C)C7=O)c4ccccc34)SSC1(CO)C(=O)N2C (stereo not drawn) | 90.2% (active) |
| COC(=O)C1(C(=O)OC)ON1C(C)(C)C (stereo not drawn) | -48.5% (inactive) |
| Oc1c(Cl)cc(Cl)cc1C1N(Cc2ccc(N(CCCl)CCCl)cc2)CCCN1Cc1ccc(N(CCCl)CCCl)cc1 | 8.75% (inactive) |
| CCCCN(CCCC)CC(O)c1ccc(Cl)c(Cl)c1 (stereo not drawn) | -1.5% (inactive) |
| COP(=O)(NC(C)=O)OC | 11.6% (inactive) |
| CCOC(=O)C[CH2][Sn]([Cl])([Cl])[Cl] | 17.4% (inactive) |

Test: NCI Yeast Anticancer Drug Screen. Data for the mec2-1 strain (AID 157)
Conditions: S. cerevisiae mec2-1 strain, at 50.0 µM, stronger effect = higher value
Outline: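 Strain: mec2-1 (DNA repair/cell cycle alteration). Compound exposure, then growth measured; inhibition expressed relative to vehicle.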

| Compound | growth inhibition |
| --- | --- |
| O=[As]c1ccc(C(=O)O)cc1 (stereo not drawn) | -8.75% (inactive) |
| CCCC[As](CCCC)SC1OC(COC(C)=O)C(OC(C)=O)C(OC(C)=O)C1OC(C)=O (stereo not drawn) | 98.7% (active) |
| O=C([O-])c1ccccc1Nc1ccccn1.O=C([O-])c1ccccc1Nc1ccccn1.[Ni+2] | -12.4% (inactive) |
| Nc1cc(N)c([N+](=O)[O-])cc1[N+](=O)[O-] | 2.8% (inactive) |
| C(#CCN1CCCCCC1)CN1CCCCCC1 | -9.8% (inactive) |
| Cc1ccc(OP(=O)(Oc2ccc(C)c(C)c2)Oc2ccc(C)c(C)c2)cc1C | -8.55% (inactive) |
| CCCCC(CC)C(=O)O (stereo not drawn) | -0.3% (inactive) and 11.5% (inactive) |
| Nc1ncnc2c1ncn2C1OC(CO)C2NP(=O)(N(CCCl)CCCl)OC21 (stereo not drawn) | -6.2% (inactive) and 1.7% (inactive) |
| NCCN.NCCN.[Cl-].[O]=[Re]=[O] | -8.55% (inactive) |
| Br[CH](Br)[Hg][c]1ccccc1 | 99.5% (active) |
| CCCCOC1OCN(C2CCCCC2)CC1(C)C (stereo not drawn) | 28.1% (inactive) |
| O=C(NP(=O)(N1CC1)N1CC1)c1cc(I)ccc1I | -1.7% (inactive) |
| Cc1cc(N(C)CCCl)ccc1N=Nc1ccccc1C(=O)O | 10.8% (inactive) |
| CCCOC(=O)c1cncn1C(C)c1ccccc1 (stereo not drawn) | 18.7% (inactive) |
| CC[N+]1(CC)CC[N+](CC)(CC)CC1 | -49% (inactive) |
| NC(N)=N/N=C/C(=N\N=C(N)N)C(O)C(O)C(O)C(O)CO (stereo not drawn) | -20.9% (inactive) and -3.55% (inactive) |
| N.O=S(=O)(O)O.[Al] | 7.45% (inactive) |
| CC(C)OC(=S)S.[Cu+2] | -6.7% (inactive) |
| CC1=CC(C(=O)O)P(C)(=O)C1 (stereo not drawn) | -18.2% (inactive) |
| C[CH2][Sn]([CH2]C)([n]1c(C)nc2ccccc21)[n]1c(C)nc2ccccc21 | 2.95% (inactive) |

| Compound | growth inhibition |
| --- | --- |
| CCC[As](=O)(O)CC(C)C | -2.8% (inactive) |
| C1CC[N-]CC1.C1CC[N-]CC1.[Cl][Pd][Cl] | 8.8% (inactive) |
| O=C(O)c1ccccc1 | -0.2% (inactive) and -17.9% (inactive) |
| O=C(CCl)Oc1ccccc1Cl | -5.4% (inactive) |
| N#CCCCBr | -15.8% (inactive) |
| CCCCOCN(COCCCC)C(C)Cc1ccccc1 (stereo not drawn) | -3.3% (inactive) |
| CC(O)CN(CCN(CC(C)O)CC(C)O)CC(C)O.O=[N+]([O-])O.[Cu+2] (stereo not drawn) | -54% (inactive) |
| CC1CCC(OC(=O)CCl)CC1 (stereo not drawn) | 19.4% (inactive) |
| O=[N+]([O-])c1ccc(CCl)cc1 | 30.5% (inactive) |
| CCN(CC)CCN(Cc1ccccc1)C(=O)C(O)(c1ccccc1)c1ccccc1 | -23.6% (inactive) |
| [Cl][Sn]([Cl])([c]1ccccc1)[c]1ccccc1 | 29.9% (inactive) and 96.2% (active) |
| O=NN1CCNCC1 | -16.1% (inactive) and -24.3% (inactive) |
| C=C(C)C(=O)OCC12CCC(C)=CC1OC1C(=O)C(OC(=O)C(=C)C)C2(C)C12CO2 (stereo not drawn) | 19.9% (inactive) |
| OCCN=Cc1ccccc1O.OCCN=Cc1ccccc1O.[Ni] | 7.3% (inactive) |
| CN1C(=O)C2(Cc3cn(C45CC67SSC(CO)(C(=O)N6C4Nc4ccccc45)N(C)C7=O)c4ccccc34)SSC1(CO)C(=O)N2C (stereo not drawn) | 90.3% (active) |
| COC(=O)C1(C(=O)OC)ON1C(C)(C)C (stereo not drawn) | -17.6% (inactive) |
| Oc1c(Cl)cc(Cl)cc1C1N(Cc2ccc(N(CCCl)CCCl)cc2)CCCN1Cc1ccc(N(CCCl)CCCl)cc1 | 17.2% (inactive) |
| CCCCN(CCCC)CC(O)c1ccc(Cl)c(Cl)c1 (stereo not drawn) | -21.3% (inactive) |
| COP(=O)(NC(C)=O)OC | -14.7% (inactive) |
| CCOC(=O)C[CH2][Sn]([Cl])([Cl])[Cl] | 22.5% (inactive) |
